High-throughput results deposited in PubChem BioAssay by National Center for Advancing Translational Sciences (NCATS).
Hits are enriched below; roughly 21% of the tested compounds scored in any of these assays.
ELG1 repair inh = inhibitors of ELG1-dependent DNA repair in HEK293T cells; AID 504467; hit rate 2.3% among 330,000; Potency, µM (doses to about 46.1 µM), inactives show at the top dose activity change, negative = inhibition, actives largely listed as inhibitors; HEK293T ELG1-luciferase reporter, luminescence, 16 h; DNA damage induced by 5-fluorouridine; note: potency is the fitted concentration of half-maximal effect; nearly all actives have a fitted effect of over 55% in size
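Cells (2,000 per well) received 5-fluorouridine plus test compound or DMSO and were incubated 16 hr at 37 °C, 5% CO2. Luciferase activity was read by luminescence 30 min after ONE-Glo addition; signal suppression marked inhibition of damage-induced ELG1 function.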
DT40 TDP1 CPT = DT40-hTDP1 cell growth loss with CPT; AID 686979; hit rate 12% among 420,000; Potency, µM (top dose mostly 46.2 µM), for the others: at the top dose activity change, negative = growth inhibition, most hits filed as inhibitors; chicken DT40 Tdp1-/-;hTDP1 cells + 20 nM CPT, ATP luminescence, 48 h; note: potency is the fitted concentration of half-maximal effect; nearly all actives have a fitted effect of over 55% in size
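Cell growth measured by CellTiter-Glo luminescence after a minimum 48 h, 37 C compound exposure with 20 nM CPT in Tdp1-knockout DT40 cells stably expressing hTDP1, seeded 400/well; qHTS titration format.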
Gal4-VP16 FLuc = Gal4-VP16 reporter inhibition counter-screen; Drosophila S2 Gal4-VP16 UAS-luciferase, luminescence, 20 h; Potency, µM (doses to about 53.6 µM), inactives show top-dose activity, negative = inhibition, actives largely listed as inhibitors; hit rate 3.5% among 310,000; AID 2546;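 note: Gal4-VP16 expression switched on by copper sulfate through the metallothionein promoter; potency is the fitted concentration of half-maximal effect; nearly all actives have a fitted effect of over 50% in size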
RORg inh = blocks mouse ROR gamma transcriptional activity | P51450 | hit rate 5.4% among 310,000 | AID 2551 | Potency, µM (doses to about 53.6 µM), inactives show at the highest dose activity change, negative = inhibition, usual class: inhibitors | Drosophila S2 Gal4-RORgamma UAS-luciferase reporter, 20 h; note: potency is the fitted concentration of half-maximal effect; nearly all actives have a fitted effect of over 60% in size
Target sequence (P51450 whole entry, looked up, the tested form may be a part): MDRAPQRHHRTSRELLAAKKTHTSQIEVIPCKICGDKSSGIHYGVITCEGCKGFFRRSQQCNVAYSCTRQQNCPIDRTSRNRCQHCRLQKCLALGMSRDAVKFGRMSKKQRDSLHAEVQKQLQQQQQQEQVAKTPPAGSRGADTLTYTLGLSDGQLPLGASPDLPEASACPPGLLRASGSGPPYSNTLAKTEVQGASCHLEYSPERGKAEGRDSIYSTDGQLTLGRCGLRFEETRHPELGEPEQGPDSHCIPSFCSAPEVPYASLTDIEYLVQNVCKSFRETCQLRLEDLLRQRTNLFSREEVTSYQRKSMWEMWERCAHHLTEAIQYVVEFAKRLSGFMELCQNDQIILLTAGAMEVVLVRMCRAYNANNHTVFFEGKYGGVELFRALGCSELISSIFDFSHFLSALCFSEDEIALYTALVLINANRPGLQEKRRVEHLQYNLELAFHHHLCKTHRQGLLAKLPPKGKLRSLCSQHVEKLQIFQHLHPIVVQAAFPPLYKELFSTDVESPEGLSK
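Stable Schneider cell line, Gal4 DNA-binding domain fused to ROR gamma, UAS-luciferase. Cmpd 1 hr RT → CuSO4 700 uM final → 20 hr RT → luciferase reagent 10 min → luminescence.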
TDP1 cell noCPT = qHTS for Inhibitors of human tyrosyl-DNA phosphodiesterase 1 (TDP1): qHTS in cells in absence of CPT. DT40 Tdp1-/- hTDP1 cells, no CPT, ATP luminescence, 48 h. Potency, µM (highest dose often 46.2 µM), without a hit: top-dose activity change, negative = growth inhibition, most hits filed as inhibitors. hit rate 15% among 420,000; note: potency is the fitted concentration of half-maximal effect; nearly all actives have a fitted effect of over 55% in size
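Growth kinetics read by CellTiter-Glo luminescence after ≥48 hr at 37 °C. Cells: DT40 Tdp1-/- stably carrying human TDP1, 400 per well, compound exposure in the absence of CPT (DMSO vehicle).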
IL-1B inflam inh = inflammasome signaling inhibition, IL-1 beta readout; THP-1 LPS/ATP IL-1B secretion, AlphaLISA, 16 h; hits give low values; AID 743279; hit rate 4.7% among 360,000; activity change, % at 57.5 µM; in the data active = activity change below about -50%; inconclusive = mostly about -30% to -49%
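THP-1 cells pretreated 1 hr with compounds (up to 57.5 uM final), then stimulated with LPS (250 ng/mL final) plus ATP (1.25 mM final); secreted IL-1B measured by AlphaLISA after 16 hr, decreased signal indicating inhibition.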
Numbers without * were called inactive; ? = inconclusive; nt = not tested or not shown; ! = repeats disagree; [ ] = remark or other dose. Unless noted, calls come from the whole dose curve; as a rule, active = well fitted curve in the direction sought with a large enough effect; inconclusive = small, poorly fitted or top-dose-only effect, or another doubt; inactive = no such curve, though single readings can be large; an effect the other way counts as inactive or inconclusive. % is set by controls: 0 for no effect and ±100 for the full control effect.

SMILES	ELG1 repair inh	DT40 TDP1 CPT	Gal4-VP16 FLuc	RORg inh	TDP1 cell noCPT	IL-1B inflam inh
Cc1oc(-c2ccccc2F)nc1CS(=O)(=O)CC(=O)NCc1ccco1	-5.3%	-12.1%	-7.2%	19.5%	-24.0%	-18.6
Cc1ccc(S(=O)(=O)N2CCCCC2)cc1NC(=O)CSc1ncccn1	1.3%	-20.3%	nt	nt	1.6%	0.0
COc1ccc(C(=O)/C=C2\NCCc3cc(OC)c(OC)cc32)cc1OC	14.6µM*	16.4µM*	-6.9%	-6.3%	16.4µM*	?
CC1(C)OC(=O)C=C[C@]2(C)[C@H]3CC[C@@]4(C)[C@H](C(=O)O)OC(=O)[C@H]5O[C@]54[C@]3(C)C(=O)C[C@@H]12	16.6%	-15.8%	nt	nt	-3.3%	11.3
CCCCn1c(N)c(N(CCOC)C(=O)c2oc3c(Cl)cccc3c2C)c(=O)[nH]c1=O	nt	-17.9%	nt	nt	-13.2%	-6.6
COc1ccc(NC(=O)Cn2c(C)c3cnn(-c4ccccc4)c(=O)c3c2C)c(OC)c1	nt	-17.6%	nt	nt	-18.1%	nt
CCC(C)O (configuration not stated)	nt	nt	11.1%	5.2%	nt	nt
CCCC(=O)NC1=C(Cl)C(=O)c2ccccc2C1=O	nt	0.651µM*	nt	nt	0.651µM*	-100.9*
Cc1ccc(/C=c2/sc3n(c2=O)CCCN=3)o1	?	?	?	7.08µM*	-18.0%	0.0
COc1ccc(-c2[nH]ncc2/C=C(/C#N)C(=O)NC2CCCCCC2)cc1	18.4µM*	?	?	0.8%	18.4µM*	-88.2*
CC(=O)Nc1cc(O)c2nonc2c1O	nt	0.631µM*	nt	nt	0.708µM*	nt
COc1ccc(-c2ccc([C@H]3[C@H]4C=CC[C@@H](C)[C@@H]4C(=O)N3Cc3ccccc3)c(F)c2)cc1OC	?	18.4µM*	-1.4%	?	16.4µM*	?
Cc1ccc(C(=O)NCc2ccccc2)cc1NC(=O)c1nsc2ccccc12	nt	?	nt	nt	16.4µM*	nt
C[C@@H]1CCCCO[C@H](CN(C)C(=O)NC2CCCCC2)[C@@H](C)CN([C@H](C)CO)C(=O)c2cc(NC(=O)c3ccccc3)ccc2O1	nt	?	nt	nt	20.6µM*	?
CSCCC(NC(=O)c1ccccc1Cl)C(=O)N1CCN(C(C)=O)CC1 (configuration not stated)	-6.2%	-8.7%	nt	nt	0.1%	2.0
COc1cc2c(cc1NC(=O)c1cccnc1)oc1ccccc12	?	?	0.0%	21.2%	?	-13.7
O=C(CSc1nnc(COc2ccccc2)n1-c1ccccc1)c1cccs1	?	18.4µM*	?	?	20.6µM*	?
COc1ccccc1-c1cc(C(=O)Nc2cc(Cl)ccc2O)no1	nt	-7.1%	nt	nt	-16.9%	nt
O=C(CN1CCN(CC(=O)Nc2ccccc2Cl)CC1)NCC1(N2CCCCC2)CCCCC1	11.9%	?	nt	nt	20.6µM*	-7.9
CC(C)(CO)CNc1ccn2nccc2n1	nt	13µM*	nt	nt	?	-78.5*
COc1ccc(NC(=O)N(O)C2(C#N)CCCCC2)cc1	nt	4.2%	nt	nt	0.0%	8.9
Cc1ccc2oc3c(c(=O)c2c1)C(c1cccc(Cl)c1)N(CCCN1CCOCC1)C3=O (configuration not stated)	10.3µM*	?	2.9%	5.7%	?	0.0
Cc1cc(C(=O)N/N=C/c2ccc[nH]2)n[nH]1	?	-4.7%	12.7%	2.82µM*	-12.7%	-3.3
CN=C1SC(C(=O)Nc2ccccc2Cl)CC(=O)N1c1ccc(OC(F)(F)Cl)cc1 (configuration not stated)	-6.8%	3.2%	3.3%	-1.9%	?	47.8
CCOC(=O)C1CCN(C(=O)c2cc3cc(Cl)ccc3[nH]2)CC1	?	?	0.0%	25.5%	-27.5%	5.5
SMILES	ELG1 repair inh	DT40 TDP1 CPT	Gal4-VP16 FLuc	RORg inh	TDP1 cell noCPT	IL-1B inflam inh
CCOc1ccc(C(CN2CCOCC2)C(C)=O)cc1OC (configuration not stated)	nt	4.11µM*	nt	nt	4.11µM*	-116.6*
Cc1csc(NC(=O)C2CCN(S(=O)(=O)c3ccc4c(c3)oc(=O)n4C)CC2)n1	?	1.2%	1.5%	5.3%	-16.2%	15.0
Cc1onc(-c2ccccc2)c1C(=O)Nc1nc(-c2ccc(F)c(F)c2)cs1	-26.5%	?	-0.9%	0.0%	25.9µM*	10.9
Cc1ccc(N(C)C(=O)Cn2nc(Cc3ccncc3)c3ccccc3c2=O)cc1C	nt	-26.7%	nt	nt	-25.0%	nt
S=C(NCc1ccc(Cl)cc1)NCc1ccccn1	2.9%	-20.7%	?	15.8µM*	23.6%	7.6
C/C(=N\NC(=O)c1cc(-c2ccccn2)nc2ccccc12)c1cccc([N+](=O)[O-])c1	0.9%	-12.4%	2.8%	?	?	9.3
COc1ccc(CCNC(=O)c2cc(-c3ccc(C)cc3)nc3n[nH]c(-c4ccc(F)cc4)c23)cc1OC	nt	-16.2%	nt	nt	-22.7%	nt
O=C(Cc1ccccc1)NNC(=O)Cc1ccccc1	4.6%	5.3%	4.4%	10.7%	1.6%	-0.7
Cc1cnc(-n2ncc(C(=O)N(C)CC3COCCO3)c2C2CC2)nc1-c1cccs1 (configuration not stated)	nt	-15.1%[9.04 µM]	nt	nt	-7.1%	nt
CC(=O)Nc1cc(-c2ccoc2)cn2c(-c3ccccc3)cnc12	nt	1.03µM*	nt	nt	0.92µM*	-12.1
COc1cccc(OC)c1OC(=O)/C=C/c1ccc(C)o1	?	17.7%	6.4%	-2.2%	-15.0%	10.1
COc1ccc(S(=O)(=O)NC2CC(=O)N(c3ccccc3)C2)cc1C (configuration not stated)	-6.4%	-17.2%	nt	nt	-15.3%	4.3
CCOC(=O)/C(=C\c1ccccc1)C(=O)c1cc(C(C)=O)c(Nc2ccccc2)s1	?	8.2µM*	?	7.08µM*	9.2µM*	-101.4*
CN(C)C(CNC(=O)c1cc(S(=O)(=O)N(C)c2ccc(F)cc2)ccc1Cl)c1ccco1 (configuration not stated)	-4.3%	9.2µM*	nt	nt	7.31µM*	5.7
CSc1ncc(Cl)c(C(=O)N(Cc2ccc(N(C)C)cc2)Cc2ccco2)n1	nt	?	nt	nt	7.31µM*	nt
Cn1c(-c2cc(Cl)ccc2O)nc2c1c(=O)[nH]c(=O)n2Cc1ccccc1	-19.8%	18.4µM*	-12.9%	28.8%	13µM*	59.9
Cc1cc2nc(-c3ccc(NC(=O)c4ccc(OCC(C)C)cc4)cc3)oc2cc1C	nt	-0.6%	nt	nt	3.9%	nt
CCN(CC)CCn1c2ccc(F)cc2c2nc(C)sc21	-14.5%	-12.7%	-1.5%	0.5%	-28.0%	?
CC1=C(C(=O)N(C(C)C)C(C)C)CC(CC(=O)NC2CCCCC2)C(=O)N1Cc1ccc(F)cc1 (configuration not stated)	nt	?	nt	nt	?	-17.7
Cc1ccccc1-c1nc(S(=O)(=O)c2ccccc2)c(N2CCCC2)o1	0.0%	?	nt	nt	?	1.1
